KDM5B inhibitor – KDM5B demethylase inhibition; Potency, µM (doses to about 57.7 µM), usual class: inhibitors; KDM5B demethylase, FDH-coupled NADH fluorescence (FDH is formaldehyde dehydrogenase); 220,000 tested, 2.6% active; also: potency is read from the fitted curve at half-maximal effect; 0% is about no effect; nearly all actives have a fitted effect of over 70% in size
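Measured: NADH fluorescence change, 30 min, RT. System: KDM5BΔAP 200 nM final, H3K4me3 peptide, α-KG, Fe(II), ascorbate, NAD⁺ plus FDH, pH 7.5 HEPES. Compounds: titrated, 10 min pre-incubation with enzyme.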
SNCA viab count – cell viability loss counter-screen | 150,000 tested, 0.12% active | HEK-293-SNCA-luc viability, GF-AFC fluorescence, 24 h | Potency, µM (series often up to 57.1 µM), inactives show at the top dose activity change, negative = cytotoxicity, actives largely listed as cytotoxic;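 also: potency is read from the fitted curve at half-maximal effect; 0% = DMSO-treated cells and -100% = medium-only wells without cells; nearly all actives have a fitted effect of over 30% in size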
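Cytotoxicity counterscreen: after 24 h compound treatment of genome-edited SNCA-luciferase HEK-293 cells, live-cell protease substrate GF-AFC read by fluorescence after 30 min; activity scaled between DMSO (0%) and medium-only (-100%), curves Hill-fitted.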
IP6K1 inhibitor – inhibitors of human IP6K1; IP6K1 kinase, ADP-Glo luminescence, 2 h; stronger effect = lower value; 140,000 tested, 0.81% active; activity change, % (series mostly up to about 58 µM); in the data active = activity change below about -25%; also: % is scaled to controls: 0 for no effect and ±100 for the full control effect
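ADP-Glo luminescence measures ADP made by human IP6K1 during a 2 h RT reaction with ATP/IP6 (mix at 1.3 mM/130 uM); top library doses 57.5 and 19.1 uM final.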
SNCA expr inh – inhibitors of alpha-synuclein (SNCA) gene expression; Potency, µM (highest dose often 57.2 µM), for the others: top-dose activity change, negative = inhibition, actives largely listed as inhibitors; 140,000 tested, 0.17% active; HEK-293 SNCA-luciferase knock-in, luminescence, 24 h;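 also: potency is read from the fitted curve at half-maximal effect; plate controls were DMSO cells for no effect and cell-free wells for full effect; nearly all actives have a fitted effect of over 45% in size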
Numbers without * were called inactive; i = inactive; ? = inconclusive; nt = not tested or not shown; ! = not confirmed by another sample; [ ] = remark or other dose. Most compounds without a hit are left out; they make up all but 3% or so of the library. Unless noted, calls follow the shape of the dose curve; as a rule, active = well fitted curve in the direction sought with a large enough effect; inconclusive = small, poorly fitted or top-dose-only effect, or another doubt; inactive = no such curve, though single readings can be large; an effect the other way counts as inactive or inconclusive.

SMILES | KDM5B inhibitor | SNCA viab count | IP6K1 inhibitor | SNCA expr inh
O=C(NCCc1ccc(Cl)cc1)c1cc(Br)cn2ccnc12 | 31.6µM*! | 10.0% | -0.1 | 8.3%
Cc1nnc2ccc(N3CCCC(NC(=O)c4ccc(Cl)nc4)C3)nn12 (stereo not given) | nt | nt | -8.4 | nt
O=c1n(-c2ccc(Cl)cc2)nc2n1CCN(Cc1ccsc1)C2 | i | ? | -4.8 | 3.9%
O=C(c1ccoc1)N1CCN(c2nnc3ccccn23)CC1 | 31.6µM* | 7.0% | 16.7 | -1.0%
O=C(NN1CCOCC1)c1ccn(COc2ccc(Br)cc2)n1 | i | nt | nt | nt
Cc1ccccc1-n1nc(-c2c(C)nc3scc(CC(=O)NC(C)C)n3c2=O)cc1C | 28.2µM* | 1.2% | 4.8 | -9.3%
O=S(=O)(N[C@H]1CO[C@H]2[C@@H]1OC[C@@H]2n1nnnc1Oc1ccc(-n2cncn2)cc1)c1cccs1 | 17.8µM* | -0.3% | 15.4 | -24.3%
COc1cc(CNn2cnnc2)cc(Cl)c1OCc1ccccc1 | i | nt | nt | nt
COc1ccc(S(=O)(=O)NCCNc2cc(C)nc3ccnn23)cc1 | 28.2µM* | -18.7% | 12.8 | 0.8%
CCOC(=O)C1=C(N)Oc2c(oc(CO)cc2=O)C1c1cccc(F)c1 (stereo not given) | i | nt | nt | nt
COc1ccc2[nH]c3c(c2c1)CCNC31CCN(C(=O)Cn2c(=O)oc3ccccc32)CC1 | 20µM* | 2.0%[12.5 µM] | -2.3 | 61.8%
CC(C)CC(NC/C=C/c1ccccc1)C(=O)O (stereo not given) | i | nt | nt | nt
O=C(N[C@H]1CO[C@H]2[C@@H]1OC[C@@H]2Nc1nccc(-c2cccs2)n1)C1CCCCC1 | 35.5µM* | -26.0%[87.6 µM] | -3.7 | ?
O=C(NCc1ccc(-n2cccn2)cc1)c1cc(F)ccc1Br | i | nt | nt | nt
O=C(NCc1nnc2ccc(-c3ccccc3)nn12)c1ccc(F)c(F)c1 | 28.2µM* | ? | -3.6 | ?
COc1ccc(NC(=O)CCS(=O)(=O)c2nc(-c3cccs3)cc(C(F)(F)F)n2)cc1 | i | ? | 1.3 | 35.5µM*
CCCc1noc(-c2cccn3c(CNC(=O)Cc4c[nH]c5ccccc45)nnc23)n1 | 20µM* | -9.9% | 32.8 | 37.4%
COc1ncccc1-c1cc(C(=O)NCc2c(C)cc(C)[nH]c2=O)c2c(c1)N(C)CCO2 | 35.5µM* | 1.4%[87.6 µM] | -12.6 | 22.9%[87.6 µM]
Cc1ccc2c(C(=O)N3CCOCC3)cc(NC(=O)C(C)C)cc2n1 | 22.4µM* | 6.3% | 16.4 | 3.9%
CS(=O)(=O)c1ccc(CN2CCC[C@H]2c2nc(-c3ccnc(N4CCOCC4)c3)no2)cc1 | 25.1µM* | -9.5% | 5.7 | 25.3%
C#CCNC(=O)c1nc(-c2cccc(C(F)(F)F)c2)c2cnccn12 | 31.6µM* | -0.8% | 0.0 | 35.1%
Cc1ccccc1C(=O)N1C2CCCC1CC(=O)C2 | i | 6.8%[87.6 µM] | 5.9 | 2.6%[87.6 µM]
COC1CCN(C(=O)C2(C)CN(Cc3ccccc3)Cc3ccc(Nc4ccccc4)nc32)CC1 (stereo not given) | 31.6µM* | -22.2% | 6.8 | -20.9%
O=C(c1ccc2cc[nH]c2c1)N1C[C@@H](CO)[C@H](c2ccccn2)C1 | ? | 2.3% | -2.0 | -2.8%
COc1ccc(-c2ccnc(N[C@H]3CO[C@H]4[C@@H]3OC[C@@H]4NC(=O)NCc3ccccc3)n2)cc1 | 25.1µM* | -8.4% | -16.0 | ?
SMILES | KDM5B inhibitor | SNCA viab count | IP6K1 inhibitor | SNCA expr inh
O=C(Nc1ccccc1Cl)c1ccc2nnc(-c3ccc(Cl)cc3)n2c1 | nt | -11.3% | 12.8 | -4.0%
CNc1ncccc1C(=O)N[C@@H]1COCC[C@@H]1OCc1ccccc1 | 28.2µM* | 4.9% | 5.3 | 4.0%
Cc1ccc(/C=C/c2nc3ccccc3n2S(=O)(=O)c2cccc(Cl)c2)cc1 | ? | -12.9% | -51.3* | ?
CO[C@H]1C(=O)N(C2CCN(C(=O)c3cccc4[nH]ccc34)CC2)[C@H]1c1ccncc1 | 25.1µM* | -1.0% | 25.4 | 7.6%
COc1ccc(-c2cc(C(=O)NCc3c(C)cc(C)[nH]c3=O)c3c(c2)N(C)CCO3)cc1 | 31.6µM* | -2.7%[87.6 µM] | -13.6 | -11.4%[87.6 µM]
O=C(Cc1c[nH]c2ncc(-c3cccnc3)cc12)Nc1ccc(F)cc1 | i | -7.8%[87.6 µM] | -17.0 | -18.1%[87.6 µM]
CC(C)n1cc(CN2CCCC23CCN(c2ccc(C(F)(F)F)cn2)CC3)cn1 | ? | -22.0% | 16.0 | -10.6%
CCCCn1nc(C2CCOC2)nc1-c1cnc(NC)nc1 (stereo not given) | 25.1µM* | -0.7% | -1.4 | 10.2%
O=C(NCc1nnc2c(-c3nc(C4CC4)no3)cccn12)c1cc(F)ccc1Cl | 28.2µM* | 4.5% | -7.4 | -29.0%
NCCC(=O)Nc1cc(F)ccc1F | i | nt | nt | nt
CC(NC(=O)c1cc(-c2ccccn2)nc2ccccc12)c1ccncc1 (stereo not given) | i | nt | nt | nt
CN1CCC([C@@H]2CN(C(=O)c3ccccc3Cl)C[C@H]2C(N)=O)CC1 | i | 7.7%[12.5 µM] | -3.0 | -14.0%
O=C(NCCc1ccc(Cl)cc1)c1nc2sccn2c1-c1cccnc1 | nt | 6.0% | 16.6 | 22.7%
C[S+](=O)([O-])N1CCc2nc(C3CC3)nc(-c3ccc(Cl)cc3)c2C1 | nt | -15.9% | -6.6 | -4.0%
COCCNC(=O)c1ccc2c(c1)N(C)C(CC(=O)N1CCCC1)CO2 (stereo not given) | 31.6µM* | -6.9% | 1.1 | 3.6%
CC(=O)Nc1ccc(C(=O)NC2CCN(c3cc(-c4cccs4)[nH]n3)C2)cc1 (stereo not given) | 17.8µM* | -1.1% | 5.3 | ?
O=C(N[C@H]1CCN2C(=O)c3cc(-c4ccc(Cl)cc4)ccc3NC(=O)[C@H]12)c1cccs1 | 31.6µM* | -12.0% | -0.5 | 11.8%
CCc1cccc(NC(=O)c2sc3nc[nH]c(=O)c3c2C)c1 | i | 0.7% | 18.1 | 22.2%
COc1cccc(NC(=O)c2cc3c(N4CCCC4)nc(C)cn3n2)c1 | 35.5µM* | ? | -5.0 | 19.7%
CCCCC(CC)C(=O)NC12CC3CC(CC(C3)C1)C2 (stereo not given) | i | nt | nt | nt
C[C@H](NC(=O)C[C@@H]1c2nc(NC(=O)c3ccc(F)cc3)sc2C[C@@H]2[C@](C)(CO)[C@H](O)CC[C@]21C)c1ccccc1 | 31.6µM* | ? | -7.8 | ?
CC1=C[C@@H](CNCc2ccccc2F)[C@H](C(C)C)C[C@H]1Cc1nc2c(C)cccc2[nH]1 | i | ? | 0.0 | ?
COc1ccc(Cc2nc3nccc(-c4ccc5c(c4)OCCCO5)n3n2)cc1 | ? | 4.2% | 12.2 | 2.0%
Brc1ccc(-c2noc(-c3ccc(Br)o3)n2)o1 | i | nt | nt | nt
CNc1ncccc1C(=O)N1CCc2nc(-c3cn[nH]c3)[nH]c2C1 | 28.2µM* | -0.4% | -6.6 | -27.1%
COc1ccc(C2Cn3cnc(-c4nc(-c5ccc6c(c5)OCO6)no4)c3CO2)cc1 (stereo not given) | 14.1µM* | -8.0% | -17.2 | 28.0%
Cc1ccc2c(n1)N(C)[C@H](CO)CCN(Cc1ccc(C(F)(F)F)cc1)C2 | ? | ? | -7.7 | ?
O=c1c2nc(-c3ccccc3C(F)(F)F)ccc2ncn1C1CC1 | i | 1.9%[87.6 µM] | 8.0 | 8.1%[87.6 µM]

From PubChem BioAssay
